Screening data deposited in PubChem BioAssay by National Center for Advancing Translational Sciences (NCATS).
TRHR agonist = agonists of human TRH receptor; P34981; TRHR cells, calcium flux fluo-8, FDSS agonist mode; activation, % at 2 µM; 360,000 tested, 0.18% active; AID 493084; also: 0% is about no effect
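Fluo-8-loaded TRHR cells; 10 s baseline, compound added, kinetic Ca2+ fluorescence read 1/s, agonist mode.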
D1 antagonist = human D1 dopamine receptor antagonism | P21728 | HEK293 TREx D1 cells, calcium flux, dopamine EC80; stronger effect = lower value | activity change, negative = inhibition, % at 10 µM | 360,000 tested, 3.2% active | AID 504652; in the data active = activity change below about -30%; also: % is scaled to controls: 0 for no effect and ±100 for the full control effect
Target sequence (P21728 whole entry, looked up): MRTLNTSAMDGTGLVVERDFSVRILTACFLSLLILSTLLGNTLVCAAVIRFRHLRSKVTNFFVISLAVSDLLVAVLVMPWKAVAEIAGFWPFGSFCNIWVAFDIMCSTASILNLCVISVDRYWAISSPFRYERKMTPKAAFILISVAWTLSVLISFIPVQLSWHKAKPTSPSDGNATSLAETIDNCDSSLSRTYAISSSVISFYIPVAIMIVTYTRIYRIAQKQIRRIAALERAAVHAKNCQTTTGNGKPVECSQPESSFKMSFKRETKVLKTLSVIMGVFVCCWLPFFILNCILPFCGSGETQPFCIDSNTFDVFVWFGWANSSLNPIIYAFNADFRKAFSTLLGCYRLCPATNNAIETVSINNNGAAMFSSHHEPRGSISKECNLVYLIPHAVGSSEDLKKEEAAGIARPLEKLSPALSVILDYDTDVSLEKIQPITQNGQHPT
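HEK293 T-REx cells expressing inducible, force-coupled D1 receptor; no-wash Ca dye, 30–90 min RT. Cmpd → 180 s read at 1 Hz → EC80 DA → 180 s read.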
D1 ag = human D1 receptor agonism; P21728; HEK293 T-REx D1 cells, calcium flux, agonist mode; activation, % at 2 µM; 360,000 tested, 1% active; AID 504660; also: 0% is about no effect
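Inducible HEK293 T-REx D1 cells, force-coupled to calcium signalling, were plated at 4000 cells/well with tetracycline and held overnight at 30 C. After no-wash calcium dye loading, compound-evoked calcium rise over 180 s flagged agonists.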
TRHR PAM = allosteric enhancers of human TRH receptor. TRHR cells, fluo-8 calcium fluorescence, EC20 TRH enhancement. 360,000 tested, 0.66% active. P34981. enhancement, % at 2 µM; in the data active = enhancement above about 30%; also: 0% is about no effect
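Enhancer read-out: after compound pinning and an initial kinetic agonist-mode read, an EC20 of TRH (10 nM final) was injected and fluo-8 calcium signal (Ex 480/Em 530) followed at 1 s/cycle for 100 cycles in TRHR-expressing cells.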
D1 PAM = enhances dopamine response at the human D1 receptor | HEK293 TREx D1 cells, calcium flux, dopamine EC20 potentiation | 360,000 tested, 0.036% active | potentiation, % at 10 µM | P21728; in the data active = potentiation above about 30%; also: 0% is about no effect
An asterisk follows results filed as active; nt = no result shown; ! = not active in a repeat. In the library only some 4.7% were active in any assay of this set; here they are far more common. Rule as the data show it, unless noted: active = activation above about 30%; inactive = the rest.

SMILES	TRHR agonist	D1 antagonist	D1 ag	TRHR PAM	D1 PAM
CCCNC(=O)c1ccccc1NC(=O)c1ccc(CSc2ccccc2)cc1	-2	-46*	40*	5	-8
CCn1c(SC(C)C(=O)NCC2CCCO2)nc2scc(-c3ccccc3)c2c1=O (stereo not given)	0	-26	0	0	-5
CC/C(=N\NC(=O)c1nnn(-c2nonc2N)c1-c1cccc(OC)c1)c1ccc(C)cc1	0	-2	0	-2	5
Cc1ccc(N(C)C(=O)c2cc(S(=O)(=O)N3CCOCC3)cn2C)cc1	0	1	2	-1	-2
O=C(Nc1ccc(OCc2ccccc2)cc1)c1cccnc1	0	4	61*	-24	2
C=CCN1C(=O)c2ccc(C(=O)N(CCC)CC(=O)Nc3ccccc3C)cc2C1=O	0	12	0	3	-1
O=C(CCc1cn(Cc2ccc(F)cc2)c2ccccc12)NCCc1ccc(Cl)cc1	3	-11	15	0	-2
CC(=O)c1cccc(NC(=O)Nc2csc3c2CCCC3)c1	0	-18	10	-1	-2
CCC(C(=O)NC1CCCC1)N(C(=O)Cn1nnc(-c2ccc(OC)c(OC)c2)n1)c1cccc(O)c1 (stereo not given)	0	-4	-1	2	-6
O=C(COC(=O)c1ncc(Cl)c(Cl)c1Cl)NC1CCCCCC1	1	-44*	1	16	-2
COc1ccc(NC(=O)CC2C(=O)N(c3cccc(OC)c3)C(=O)N2Cc2cccnc2)cc1 (stereo not given)	0	-65*	0	4	2
O=C(CSc1nc(N2CCOCC2)nc(N2CCOCC2)n1)Nc1cccc(C(F)(F)F)c1	0	-7	6	-1	-2
COc1ccc(C2CC(c3ccco3)n3ncnc3N2)cc1 (stereo not given)	0	8	1	37*	3
O=C1CCCN1CCCNC(=S)Nc1ccccc1	0	-38*	5	4	-3
COc1ccc2c(c1)CCc1c(C(=O)Nc3c(C)nn(Cc4ccc(Cl)cc4)c3C)noc1-2	-1	-21	6	20	-2
CCc1nn(CC(=O)N2CCN(c3cccc(C(F)(F)F)c3)CC2)c(=O)c2cccn12	0	-41*	24	8	-5
Cc1nc(-c2ccccc2)nc2sc(C(=O)c3ccc(F)cc3)c(N)c12	13	10	34*	-8	-2
CN(C)CCn1c(C(=O)Nc2ccccc2)cc2ccccc21	0	-43*	3	3	-14
Cc1csc(SCC(=O)Nc2sc3c(c2C#N)CCC3)n1	0	-31*	1	-8	-4
Cc1cc(NC(=O)CSCC(=O)Nc2ccccc2Oc2ccccc2)no1	-1	-37*	3	-3	2
CCOC(=O)C1CCCN(C(=O)c2cccc(S(=O)(=O)N(Cc3ccccc3)c3ccccc3OC)c2)C1 (stereo not given)	0	-6	3	-3	-5
COc1ccc2oc(C(=O)OCC(=O)N3C(C)CCCC3C)c(C)c2c1 (stereo not given)	0	3	2	33*	-6
CC(C)(C)C(=O)NC(=S)NNC(=O)C(c1ccccc1)c1ccccc1	99*	24	350*	1	34*
Cc1c(C(=O)NCc2ccc(F)cc2)oc2ccc(S(=O)(=O)N3CCCCC3)cc12	0	13	1	2	1
CCc1ccc(CNC(=O)c2ccc3nc(SCc4ccc(F)cc4)n(C)c3c2)cc1	0	3	40*	7	0
SMILES	TRHR agonist	D1 antagonist	D1 ag	TRHR PAM	D1 PAM
O=C(NNC(=O)c1ccc(NC(=O)c2ccccc2)cc1)c1ccccc1	-1	8	59*	3	-5
O=C(CN1C(=O)c2cccc([N+](=O)[O-])c2C1=O)N1CCN(S(=O)(=O)c2ccccc2)CC1	-1	2	1	-1	-2
CN(C)CC/C=C1/c2ccccc2Sc2ccc(Cl)cc21	1	-96*	16	-7	-9
COc1ccc(-n2c(C)cc(C(=O)Cn3nnc4ccccc4c3=O)c2C)cc1	0	-25	3	-5	-1
Cc1ccc(C)c(N2CCN(CCCNC(=O)Cn3cccc3C(=O)c3ccccc3C)CC2)c1	0	-36*	26	8	-6
COc1ccccc1C(=O)COC(=O)c1cccc(S(=O)(=O)N2CCCC2)c1	-1	-5	4	-1	-3
